The values that follow come from PubChem BioAssay AID504810 (National Center for Advancing Translational Sciences (NCATS), 2011).

Structures are written as SMILES. In all, about 330,000 compounds went through this assay and about 670 (0.2%) were called active. What follows is part of a selection rich in actives, with near analogues and random picks from the rest. Unmarked numbers belong to inactive results.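 The calls were made as follows: active = activity change below a set negative limit, meaning inhibition stronger than a set level (cut at about -70% in these data); inconclusive = activity change between two set negative limits; inactive = the rest.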
% is scaled to controls: 0 for no effect and ±100 for the full control effect.

Thyrotropin receptor (Homo sapiens), sequence (P16473 whole entry, looked up): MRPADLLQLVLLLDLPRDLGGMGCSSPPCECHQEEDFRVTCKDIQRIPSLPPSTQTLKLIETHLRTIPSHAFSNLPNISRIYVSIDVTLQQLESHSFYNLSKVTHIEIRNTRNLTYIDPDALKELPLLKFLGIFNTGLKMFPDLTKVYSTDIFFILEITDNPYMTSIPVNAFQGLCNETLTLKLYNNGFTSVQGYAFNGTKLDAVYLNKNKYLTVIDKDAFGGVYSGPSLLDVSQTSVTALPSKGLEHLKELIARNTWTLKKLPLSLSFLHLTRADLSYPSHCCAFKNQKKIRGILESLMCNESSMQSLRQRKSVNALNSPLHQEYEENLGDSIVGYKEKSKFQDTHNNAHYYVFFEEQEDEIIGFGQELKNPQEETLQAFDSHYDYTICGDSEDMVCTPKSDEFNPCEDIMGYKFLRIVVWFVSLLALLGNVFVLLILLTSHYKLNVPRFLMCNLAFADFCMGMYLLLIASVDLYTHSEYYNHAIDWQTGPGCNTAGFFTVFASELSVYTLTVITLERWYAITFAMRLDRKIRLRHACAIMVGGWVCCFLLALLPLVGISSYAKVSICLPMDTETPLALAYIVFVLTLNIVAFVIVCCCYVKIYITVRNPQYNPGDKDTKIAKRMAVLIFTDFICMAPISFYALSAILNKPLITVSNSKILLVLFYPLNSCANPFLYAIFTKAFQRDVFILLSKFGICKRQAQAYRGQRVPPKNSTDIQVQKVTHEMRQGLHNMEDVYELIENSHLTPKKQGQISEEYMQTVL

The assay deals with Thyrotropin receptor (Homo sapiens) (UniProt P16473). In words: Antagonists of the Thyroid Stimulating Hormone Receptor: HTS campaign. The conditions noted are these: TSHR-expressing cells, TSH-stimulated cAMP HTRF, 2 h; at 11.5 µM; hits give low values. The text has this:
The thyroid-stimulating hormone receptor (TSHR) is a member of the 7 trans-membrane-spanning receptor (7TMR) family of cell surface receptors. TSHR-mediated hyperthyroidism is important in thyroid pathology. The development of small molecule antagonists of TSHR may lead to therapeutic approaches for TSHR-mediated hyperthyroidism caused by constitutively activating mutations or stimulating auto-antibodies associated with Graves' disease. Graves' disease is the leading cause of hyperthyroidism and is caused by autoantibodies that stimulate TSHR (TsAbs) causing thyroid growth and unregulated overproduction of thyroid hormones and existing treatments have liabilities (agranulocytosis). In addition, TSHRs are known to be expressed in multiple extrathyroidal tissues including bone, brain, kidney, testis, fat and cells of the immune system but the role of the TSHR in these tissues is not clear. Therefore, TSHR antagonists/inverse agonists could be used as probes of extrathyroidal TSHR function. Finally, TSHR inverse agonists, which are a subclass of antagonists that inhibit agonist-independent (or basal or constitutive) TSHR signaling, could be used to inhibit TSH-independent signaling in patients with recurrent or metastatic thyroid cancer who are receiving thyroid hormone to suppress TSH. In collaboration between scientist from the NCGC and the NIDDK, a miniaturized HTRF high-throughput screen was developed. It's a cell based assay, where an anti cAMP antibody contains a fluorescent cryptate tag (excitation 337 nm; emission 620 nm) and the acceptor is cAMP-d2 (excitation 620 nm; emission 665 nm). When antibody and cAMP-d2 interact and are excited by a 337 nm light, a FRET occurs resulting in emission at 665 nm. The assay is competition between cAMP-d2 and cAMP (from the cell lysate). The homogeneous protocol allows for one step dispense after stimulation that is automation friendly. NIH Chemical Genomics Center [NCGC] NIH Molecular Libraries Probe Centers Network [MLPCN] MLPCN Grant: MH090855-01 Assay Submitter (PI): Marvin Gerhengorn
1. 3ul of 200 TSHR freshly harvested cells/well are dispensed into a 1536 TC-treated white solid bottom plate. 2. Through pintool addition, 23nl of compounds and control in 100% DMSO are added to the plate. 3. Then 1ul of EC80 TSH (4nM final) is added to the plate. 4. Assay is incubated at 37 deg C for 2 hours. 5. 2ul of cAMP antibody diluted 1:20 in lysis buffer is added. 6. Immediately following, 2ul of d2 diluted 1:20 in HBSS is added seperately. 7. The assay is incubated for 30 minutes at ambient room temperature. 8. The result is obtained by using a ViewLux read-out with HTRF settings.
On the technique in general: TR-FRET usually uses a lanthanide donor and a delayed reading to cut background.
For `COc1cc(C2NC(=O)NC(c3ccccc3)=C2C(C)=O)c(Br)cc1OCC(N)=O` (stereo not given), the activity change, negative = inhibition is -8.27%.

As to `Cn1nccc1C(=O)NC1CCCc2c1cnn2-c1ccccc1F` (stereo not given), the activity change, negative = inhibition was -36.6%.

`CN1CCCc2cc(C#N)c(=O)[nH]c21`: the activity change, negative = inhibition was 4.52%.

With `O=C1CCC(C(=O)N2CCCCO2)CN1Cc1cccc(C(F)(F)F)c1` (stereo not given), the activity change, negative = inhibition is 15.4%.

For the compound `COc1cc(NC(=O)c2cc([N+](=O)[O-])ccc2Br)ccc1NC(=O)c1ccco1`, the activity change, negative = inhibition was -16.5%.

Consider `Cc1csc(NC(=O)CSc2nc(=O)n(CCCN(C)C)c3c2CCC3)n1`, for which the activity change, negative = inhibition was -6.64%.

Take `O=C(COC(=O)COc1cccc(F)c1)NCC1CCCCC1`: the activity change, negative = inhibition was 8.58%.

Regarding `CCc1ccccc1NC(=O)CN(C)C(=O)COc1ccc(C)nc1[N+](=O)[O-]`, the activity change, negative = inhibition was 4.86%.

With `O=C(CN1C(=O)CSC1=O)N1CCCC(Nc2ccc(F)cc2)C1` (stereo not given), the activity change, negative = inhibition is -1.23%.

As to `Oc1c(Cl)cc(Cl)c(Cl)c1Cc1c(O)c(Cl)cc(Cl)c1Cl`, the activity change, negative = inhibition was -103% (active).

Turning to `Fc1ccc(-n2c(Cc3ccccc3)nnc2SCc2nc(-c3ccc(Cl)cc3)no2)cc1`, the activity change, negative = inhibition was 7.8%.

For `Cc1ccccc1NC(=O)CSc1nc2ccc(Nc3nc(N4CCOCC4)nc(N4CCOCC4)n3)cc2s1`, the activity change, negative = inhibition was -6.48%.

For the compound `O=C(Nc1ccc(-c2cscn2)cc1)C1CCCN(Cc2ccc(CO)o2)C1` (stereo not given), the activity change, negative = inhibition was 14.3%.

As to `O=C(Nn1c(SCc2ccc([N+](=O)[O-])cc2)nc2ccccc2c1=O)c1ccc(F)cc1`, the activity change, negative = inhibition is -74.2% (active).

`CC1(C)O[C@@H]2[C@H](O1)[C@@H](CO)O[C@H]2n1c(N2CCCCC2)nc2c(N)ncnc21`: the activity change, negative = inhibition was -5.04%.

In the case of `COc1ccc(S(=O)(=O)n2cnc3ccccc32)c(C)c1`, the activity change, negative = inhibition is -81.3% (active).

In the case of `Nc1ccc(Nc2cc(O)c3ncccc3c2)cc1`, the activity change, negative = inhibition is -16%.

Turning to `CCOC(=O)c1ccc(NC(=O)c2nc[nH]c2C(=O)N[C@@H](CCCCNC(=O)OC(C)(C)C)C(=O)OC(C)(C)C)cc1`, the activity change, negative = inhibition is -6.71%.

As to `N=C1C(c2nc3ccccc3s2)=C(O)CN1NC(=O)c1ccc([N+](=O)[O-])cc1`, the activity change, negative = inhibition was -1.44%.

Turning to `O=C(Cc1c(F)cccc1Cl)Nc1ncc([N+](=O)[O-])s1`, the activity change, negative = inhibition is -13.2%.

With `CCOCCCNC(=O)C(NC(=O)c1ccccc1O)c1ccccc1` (stereo not given), the activity change, negative = inhibition was 1.46%.

As for `CCCn1c(=O)c2[nH]c(-c3ccc(OCC(=O)NCCN)cc3)nc2n(CCC)c1=O`, the activity change, negative = inhibition was 26.4%.

With `CCn1ccnc1CNC(=O)CC1C(=O)NCCN1CCCc1ccccc1` (stereo not given), the activity change, negative = inhibition is 8.41%.

For the compound `NC(=O)C1CCN(c2nc(-c3cccc(F)c3)cs2)CC1`, the activity change, negative = inhibition is -7.85%.

For `Cc1cccc(N2CCC(NCc3c(C(=O)N4CCCCC4)nc4c(C)cccn34)CC2)c1`, the activity change, negative = inhibition is 4.5%.

As to `O=[N+]([O-])c1cc(Br)c(O)c(/C=N/Nc2nc3ccccc3s2)c1`, the activity change, negative = inhibition is -87.3% (active).

`COc1cccc(CCNC(=O)COc2cccc3c2OC(C)(C)C3)c1`: the activity change, negative = inhibition was -10.3%.

On to `CC(NC(=O)Cn1cc(C(F)(F)F)cc(Cl)c1=O)c1ccccc1` (stereo not given), for which the activity change, negative = inhibition is 7.91%.

`CC(NC(=O)COC(=O)CCC(=O)c1ccc(Cl)cc1)c1ccccc1` (stereo not given): the activity change, negative = inhibition was -10.7%.

As to `Cc1ccsc1C(=O)OCC(=O)Nc1cccc(F)c1`, the activity change, negative = inhibition is -3.82%.

For the compound `CS(=O)(=O)N(CC(=O)Nc1ccc(Cl)c(Cl)c1)C1CCCCC1`, the activity change, negative = inhibition was 15.8%.

For the compound `Cc1cc(=O)oc2c(C)c(OC(C)C(=O)NC3CCN(Cc4ccccc4)CC3)ccc12` (stereo not given), the activity change, negative = inhibition was -2.61%.

As for `CC(NC(=O)COC(=O)c1cc(=O)[nH]c2ccccc12)c1ccccc1` (stereo not given), the activity change, negative = inhibition is -4.46%.

Turning to `O=C(Nc1ccc(C(=O)NCc2ccccc2Cl)cc1)C1=CSCCO1`, the activity change, negative = inhibition is -135% (active).

Take `C=CCn1c(SCc2ccc(C(=O)NCCO)cc2)nc2ccccc2c1=O`: the activity change, negative = inhibition was -4.95%.

For the compound `O=[N+]([O-])c1c(NCCO)cc(Sc2nc3ccccc3s2)c2nonc12`, the activity change, negative = inhibition is -94.3% (active).

On to `CCN(CC)C(=O)CSc1nnc(-c2ccc(S(=O)(=O)NCc3ccccc3Cl)cc2)o1`, for which the activity change, negative = inhibition was -13.6%.

Turning to `COc1ccc(CCNC(=O)C2CC3Cn4c(nc5cc(C)c(C)cc54)C3N2C)cc1` (stereo not given), the activity change, negative = inhibition was -1.1%.

With `Cc1cc(C)n2nc(C(=O)N(C)C(c3ccccc3)c3ccccc3)nc2n1`, the activity change, negative = inhibition was 0.111%.

As for `Cc1ccc(N(CCC(=O)O)S(=O)(=O)c2cccc(C(F)(F)F)c2)cc1`, the activity change, negative = inhibition is 22.4%.

With `Cc1cc(C)n2nc(C(=O)OC(C)C(=O)c3cc(C)c(C)cc3C)nc2n1` (stereo not given), the activity change, negative = inhibition is 23.5%.

`[O-][n+]1onc2c1CCc1[nH]c(-c3ccccc3)nc1-2`: the activity change, negative = inhibition was -36.4%.

Consider `CCN(/N=C/c1ccc(N(C)C)cc1)c1nc2ccccc2[nH]1`, for which the activity change, negative = inhibition was -6.71%.

As for `C=CCc1ccccc1OCC(O)CN1CCN(CCO)CC1` (stereo not given), the activity change, negative = inhibition is 3.81%.

With `COc1ccc(C(=O)NCC2CCCN2S(=O)(=O)c2cccs2)cc1OC` (stereo not given), the activity change, negative = inhibition was 4.47%.
